These results are taken from PubChem BioAssay (NCI).

SMILES strings stand for the structures. About 79,000 compounds went through this panel and 15% of them were active in at least one assay; those are over-represented in the sample as a whole. A number with no mark means an inactive call. Calls of active or inactive are those of the source. Rule as the data show it: active = growth inhibition above about 70%; inactive = the rest.

A short description of experiment [1]: NCI Yeast Anticancer Drug Screen. Data for the mec2-1 strain (AID 157). The settings on record: S. cerevisiae mec2-1 strain, stronger effect = higher value. The method, boiled down:
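Test agents were screened against the mec2-1 yeast strain, with defined DNA repair or cell cycle alteration. Growth was scored as inhibition against vehicle-only controls.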

Experiment [2] is described as follows: NCI Yeast Anticancer Drug Screen. Data for the cln2 rad14 strain (AID 165).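 Also: 0% = growth equal to vehicle treated cultures.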 The conditions noted are these: S. cerevisiae cln2 rad14 strain, stronger effect = higher value. The method, boiled down: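 Growth of compound-exposed yeast (cln2 rad14 genotype) measured and expressed as inhibition relative to vehicle.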
Experiment [3] in a line: NCI Yeast Anticancer Drug Screen. Data for the bub3 strain (AID 167). The conditions noted are these: S. cerevisiae bub3 mutant strain, stronger effect = higher value. The method, boiled down: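 Steps: expose the mutant yeast strain to compound; grow alongside vehicle-treated cultures; measure growth; express inhibition against the vehicle cultures.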
The nature of experiment [4]: NCI Yeast Anticancer Drug Screen. Data for the mlh1 rad18 strain (AID 175). The conditions noted are these: S. cerevisiae mlh1 rad18 strain growth inhibition, stronger effect = higher value. The method, boiled down: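 In this whole-cell yeast screen, a strain with altered DNA damage repair is challenged with compound, and its growth is measured against matched vehicle-treated controls.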

The nature of experiment [5]: NCI Yeast Anticancer Drug Screen. Data for the sgs1 mgt1 strain (AID 161).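 Also: 0% = growth of cultures given vehicle only.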 The conditions noted are these: S. cerevisiae sgs1 mgt1 strain, stronger effect = higher value. The method, boiled down: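 Mutant yeast exposed to compound; growth scored against vehicle-only wells.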
Experiment [6] can be described thus: NCI Yeast Anticancer Drug Screen. Data for the rad50 strain (AID 155).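 Also: 0% = growth of vehicle-only cultures of the same strain.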 The settings on record: S. cerevisiae rad50 strain growth inhibition, stronger effect = higher value. The method, boiled down:
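Inhibition values express reduced yeast growth in compound-treated cultures relative to vehicle-treated controls.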

[7] abbreviates: at 5.0 µM (retest, dose inferred, filed as 0.5).
Setting [8] is: at 50.0 µM (retest, dose inferred, filed as 5.0).

With `O/N=C\c1ccc(-c2ccccc2)cc1`, the growth inhibition in experiment [1] (setting [7]) was -13%; in experiment [1] (setting [8]), 64%; in experiment [1] (at 50.0 µM), 47.6%; in experiment [2] (setting [7]) it was 17%; in experiment [2] (setting [8]), 67%; in experiment [2] (at 50.0 µM), 51.1%. For the same molecule, the growth inhibition in experiment [3] (setting [7]) is 2%; in experiment [3] (setting [8]), 83% (active); in experiment [3] (at 50.0 µM), 77.7% (active); in experiment [4] (setting [7]), 6%; in experiment [4] (setting [8]), 91% (active); in experiment [4] (at 50.0 µM), 49.6%.
With `COc1c2c(c(C)c3ccc4ccccc4c13)CCN=C2`, the growth inhibition in experiment [1] (setting [7]) is -4%; in experiment [1] (setting [8]), 95% (active); in experiment [1] (at 50.0 µM), 43.3%; in experiment [5] (setting [7]), -5%; in experiment [5] (setting [8]), 96% (active); in experiment [5] (at 50.0 µM) it was 88.2% (active). Also, the growth inhibition in experiment [2] (setting [7]) was -9%; in experiment [2] (setting [8]) it was 83% (active); in experiment [2] (at 50.0 µM), 13.4%; in experiment [3] (setting [7]), 10%; in experiment [3] (setting [8]), 96% (active); in experiment [3] (at 50.0 µM) it was 79.2% (active). For the same molecule, the growth inhibition is -9% in experiment [4] (setting [7]), 93% (active) in experiment [4] (setting [8]) and 79.9% (active) in experiment [4] (at 50.0 µM).
Consider `O=C1c2ccccc2C2N1CCCN2C(=O)c1sc2ccccc2c1Cl` (configuration not stated), for which the growth inhibition in experiment [1] (setting [7]) is 30%; in experiment [1] (setting [8]), 99% (active); in experiment [1] (at 50.0 µM), 92% (active); in experiment [5] (setting [7]) it was 29%; in experiment [5] (setting [8]) it was 99% (active); in experiment [5] (at 50.0 µM) it was 92.8% (active). Also, the growth inhibition in experiment [2] (setting [7]) is 28%; in experiment [2] (setting [8]), 96% (active); in experiment [2] (at 50.0 µM) it was 90.3% (active); in experiment [3] (setting [7]) it was 35%; in experiment [3] (setting [8]) it was 98% (active); in experiment [3] (at 50.0 µM) it was 92% (active). Further, the growth inhibition in experiment [4] (setting [7]) was 44%; in experiment [4] (setting [8]) it was 98% (active); in experiment [4] (at 50.0 µM), 90.5% (active).
With `O=C1c2cccc3cc([N+](=O)[O-])cc(c23)C(=O)N1O`, the growth inhibition in experiment [6] (setting [7]) was 34%; in experiment [6] (setting [8]) it was 56%; in experiment [6] (at 50.0 µM) it was 82.7% (active); in experiment [5] (setting [7]), 13%; in experiment [5] (setting [8]) it was 37%; in experiment [5] (at 50.0 µM), 81.2% (active). For the same molecule, the growth inhibition in experiment [2] (setting [7]) is 20%; in experiment [2] (setting [8]), 35%; in experiment [2] (at 50.0 µM) it was 32.4%; in experiment [3] (setting [7]), 18%; in experiment [3] (setting [8]), 64%; in experiment [3] (at 50.0 µM), 70.5% (active). The growth inhibition in experiment [4] (setting [7]) is 31%; in experiment [4] (setting [8]) it was 71% (active); in experiment [4] (at 50.0 µM), 80.7% (active).
In the case of `O=C1NC(=S)S/C1=C/c1ccc(/C=C2/SC(=S)NC2=O)cc1`, the growth inhibition in experiment [6] (setting [7]) was -16%; in experiment [6] (setting [8]), -3%; in experiment [6] (at 50.0 µM) it was 21%; in experiment [5] (setting [7]), -6%; in experiment [5] (setting [8]) it was -3%; in experiment [5] (at 50.0 µM), 9.45%. The growth inhibition is -19% in experiment [2] (setting [7]); -22% in experiment [2] (setting [8]); 58.4% in experiment [2] (at 50.0 µM); -12% in experiment [3] (setting [7]); -12% in experiment [3] (setting [8]); 7.75% in experiment [3] (at 50.0 µM). Also, the growth inhibition was -15% in experiment [4] (setting [7]), -19% in experiment [4] (setting [8]) and 28.4% in experiment [4] (at 50.0 µM).
Take `CCCCCCCCN(CCCCCCCC)CC(O)c1ccc2cc3c(nc2c1)CCCC3` (configuration not stated): the growth inhibition in experiment [1] (setting [7]) is 13%; in experiment [1] (setting [8]) it was 93% (active); in experiment [1] (at 50.0 µM), 81.4% (active); in experiment [5] (setting [7]), 18%; in experiment [5] (setting [8]), 96% (active); in experiment [5] (at 50.0 µM) it was 98.8% (active). For the same molecule, the growth inhibition was -2% in experiment [2] (setting [7]); 94% (active) in experiment [2] (setting [8]); 97.7% (active) in experiment [2] (at 50.0 µM); 10% in experiment [3] (setting [7]); 94% (active) in experiment [3] (setting [8]); 97.7% (active) in experiment [3] (at 50.0 µM). Moreover, the growth inhibition in experiment [4] (setting [7]) is 14%; in experiment [4] (setting [8]), 96% (active); in experiment [4] (at 50.0 µM), 98.3% (active).
For `NNc1ccccc1F`, the growth inhibition in experiment [6] (setting [7]) was -34%; in experiment [6] (setting [8]), 96% (active); in experiment [6] (at 50.0 µM) it was 99.2% (active); in experiment [5] (setting [7]) it was -42%; in experiment [5] (setting [8]), 92% (active); in experiment [5] (at 50.0 µM), 97.8% (active). For the same molecule, the growth inhibition was -41% in experiment [2] (setting [7]); 65% in experiment [2] (setting [8]); 98% (active) in experiment [2] (at 50.0 µM); -45% in experiment [3] (setting [7]); 44% in experiment [3] (setting [8]); 99.2% (active) in experiment [3] (at 50.0 µM). Besides, the growth inhibition in experiment [4] (setting [7]) is -58%; in experiment [4] (setting [8]), 95% (active); in experiment [4] (at 50.0 µM), 98.9% (active).
On to `O=CC(O)CN1CCCC1` (configuration not stated), for which the growth inhibition in experiment [6] (setting [7]) was -2%; in experiment [6] (setting [8]) it was 11%; in experiment [6] (at 50.0 µM), 49.6%; in experiment [5] (setting [7]), 2%; in experiment [5] (setting [8]), 8%; in experiment [5] (at 50.0 µM), 87.7% (active). Besides, the growth inhibition in experiment [2] (setting [7]) is -4%; in experiment [2] (setting [8]), 6%; in experiment [2] (at 50.0 µM), 96.8% (active); in experiment [3] (setting [7]), -4%; in experiment [3] (setting [8]), 25%; in experiment [3] (at 50.0 µM) it was 12.7%. Moreover, the values for the growth inhibition in experiment [4] (setting [7]), in experiment [4] (setting [8]) and in experiment [4] (at 50.0 µM) were 1%, 16% and 92.9% (active), respectively.
For the molecule `N=Nc1c(OC(=O)Nc2ccccc2)[nH]c2ccccc12`, the growth inhibition in experiment [6] (setting [7]) is -3%; in experiment [6] (setting [8]), 67%; in experiment [6] (at 50.0 µM), 8.65%; in experiment [1] (setting [7]), 20%; in experiment [1] (setting [8]), 63%; in experiment [1] (at 50.0 µM) it was -6.3%. Further, the growth inhibition in experiment [2] (setting [7]) is 9%; in experiment [2] (setting [8]), 40%; in experiment [2] (at 50.0 µM) it was 63.9%; in experiment [3] (setting [7]), 1%; in experiment [3] (setting [8]) it was 84% (active); in experiment [3] (at 50.0 µM), 31.9%. Besides, the growth inhibition was -3% in experiment [4] (setting [7]), 85% (active) in experiment [4] (setting [8]) and 71.5% (active) in experiment [4] (at 50.0 µM).
Regarding `COc1ccc(C(=O)C(c2ccc(OC)cc2)C2(O)C(=O)Nc3c(C)cc(Cl)cc32)cc1` (configuration not stated), the growth inhibition is 21% in experiment [6] (setting [7]); 21% in experiment [6] (setting [8]); -25.1% in experiment [6] (at 50.0 µM); -15% in experiment [1] (setting [7]); -15% in experiment [1] (setting [8]); 89% (active) in experiment [1] (at 50.0 µM). For the same molecule, the growth inhibition was 3% in experiment [2] (setting [7]); 3% in experiment [2] (setting [8]); 69.7% in experiment [2] (at 50.0 µM); -3% in experiment [3] (setting [7]); -3% in experiment [3] (setting [8]); 89.8% (active) in experiment [3] (at 50.0 µM). Besides, the growth inhibition in experiment [4] (setting [7]) is -2%; in experiment [4] (setting [8]), -2%; in experiment [4] (at 50.0 µM), 38.7%.
On to `O=C1c2sccc2-c2cccc3cccc1c23` (tested in a mixture with another compound), for which the growth inhibition is 87% (active) in experiment [6] (setting [7]); 98% (active) in experiment [6] (setting [8]); 97.2% (active) in experiment [6] (at 50.0 µM); 59% in experiment [5] (setting [7]); 99% (active) in experiment [5] (setting [8]); 96.2% (active) in experiment [5] (at 50.0 µM). Further, the growth inhibition was 20% in experiment [2] (setting [7]); 96% (active) in experiment [2] (setting [8]); 82.5% (active) in experiment [2] (at 50.0 µM); 29% in experiment [3] (setting [7]); 98% (active) in experiment [3] (setting [8]); 83.2% (active) in experiment [3] (at 50.0 µM). The growth inhibition was 86% (active) in experiment [4] (setting [7]), 98% (active) in experiment [4] (setting [8]) and 95% (active) in experiment [4] (at 50.0 µM).
